assay: inhibition of K1F phage lysis of E. coli UTI89, dose response, capsule biogenesis inhibitor project, strain UTI89, C7 control, set 3 (AID 504675); details: E. coli UTI89 K1 capsule; OD600, at 100 µM (top of the series); inhibition of phage lysis: at the top concentration;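 active = compound blocking phage killing of bacteria by at least 30% at some tested dose; inactive = the rest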

Inhibition of phage lysis, inactive:
COc1ccc2nc(NC(=O)c3ccccc3OC)sc2c1 1%
COc1ccc2nc(NC(=O)c3ccccc3)sc2c1 1%
N=c1n(CCN2CCCC2)c2ccccc2n1CC(O)c1ccc(Cl)c(Cl)c1 (centres undefined) 1%
O=C(O)c1cc(-c2cccc(F)c2)nc2ccccc12 1%
COc1ccc2nc(NC(=O)c3ccc(F)cc3)sc2c1 1%
O=C(O)c1cc(-c2ccc(F)cc2)nc2ccccc12 1%
COc1cccc(C(=O)Nc2nc3ccc(OC)cc3s2)c1 1%
COc1ccc(C(=O)Nc2nc3ccc(OC)cc3s2)cc1 1%
COc1cccc(-c2cc(C(=O)O)c3ccccc3n2)c1 1%

— PubChem BioAssay AID504675 (Southern Research Specialized Biocontainment Screening …, 2011)
